Giardia killer – kills Giardia lamblia; Giardia lamblia trophozoite viability; activity change, % at 7.66 µM, hits read low; actives 0.15% (n = 340,000); AID 540267; in the data active = activity change below about -80%; inconclusive = between about -30% and that limit;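 also: parasites exposed to compound for two days anaerobically before the ATP read; % is scaled to controls: 0 for no effect and ±100 for the full control effect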
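Trophozoites 100 cells/well + cpd; 48 hrs, 37 deg C, anaerobic. ATPLite 1-Step added, 15-30 min RT, luminescence read (ATP-based viability).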
MCF10A rerep – induces DNA re-replication in MCF 10a normal breast cells | MCF 10A DNA re-replication, Hoechst nuclear intensity, 48 h | Potency, µM (titrated, usually from 46.1 µM), inactives show at the highest dose activity, positive = re-replication, actives largely listed as activators | actives 2.9% (n = 350,000) | AID 624296; also: potency is read from the fitted curve at half-maximal effect; % of control where 0% means no effect; nearly all actives have a fitted effect of over 50% in size
SW480 rereplic – DNA re-replication induction in SW480 cells; AID 624297; Potency, µM (top dose mostly 46.1 µM), inactives show top-dose re-replication activation, usual class: activators; SW480 DNA re-replication, Hoechst DNA content imaging, 48 h; actives 1.8% (n = 340,000); also: potency is read from the fitted curve at half-maximal effect; % of control where 0% means no effect; nearly all actives have a fitted effect of over 55% in size
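SW480 cells exposed to compounds for 48 hr at 37 C, 5% CO2, then Hoechst-stained 40 min. Nuclear DNA content imaged by fluorescence scanning (405 nm excitation, 500-530 nm emission); re-replication scored as increased high-intensity nuclei.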
Chronic BCR inh – inhibitors of chronic active B-cell receptor signaling | AID 493014 | actives 0.05% (n = 340,000) | Potency, µM (titrated, usually from 46.1 µM), for the others: at the highest dose activity change, negative = inhibition, actives largely listed as inhibitors | ABC-DLBCL IkBa-CBG/CBR reporter, luminescence ratio, 4 h; active = well fitted inhibition curve with a large enough effect in the signal ratio, with a control signal flat, not every such curve was filed as active; inconclusive = small, poorly fitted or top-dose-only effect, or effect the other way, or a change in a side signal; the % refers to the signal ratio;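 also: potency is read from the fitted curve at half-maximal effect; plate controls were basal doxycycline-induced cells for no effect and cells given 10 µM MG132 for full effect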
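Compounds up to 46 uM were incubated four hours with TMD8 cells whose green CBG68 luciferase is fused to IkappaBalpha; red CBR luminescence normalised the signal, and concentration-effect curves were fitted to fusion, red and ratio data.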
VP16 counter – counter-screen for ROR gamma inhibitors: Gal4-VP16 reporter; Drosophila S2 Gal4-VP16 UAS-luciferase, luminescence, 20 h; Potency, µM (titrated, usually from 53.6 µM), for inactives: at the highest dose activity, negative = inhibition, most hits filed as inhibitors; actives 3.5% (n = 310,000);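 also: Gal4-VP16 expression switched on by copper sulfate through the metallothionein promoter; potency is read from the fitted curve at half-maximal effect; % is scaled to controls: 0 for no effect and ±100 for the full control effect; nearly all actives have a fitted effect of over 50% in size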
RORgamma inh – inhibitors of mouse ROR gamma transcriptional activity. actives 5.4% (n = 310,000). AID 2551. Potency, µM (titrated, usually from 53.6 µM), for the others: at the highest dose activity change, negative = inhibition, usual class: inhibitors. Drosophila S2 Gal4-RORgamma UAS-luciferase reporter, 20 h. P51450; also: potency is read from the fitted curve at half-maximal effect; % is scaled to controls: 0 for no effect and ±100 for the full control effect; nearly all actives have a fitted effect of over 60% in size
Target sequence (P51450 whole entry, looked up, the tested form may be a part): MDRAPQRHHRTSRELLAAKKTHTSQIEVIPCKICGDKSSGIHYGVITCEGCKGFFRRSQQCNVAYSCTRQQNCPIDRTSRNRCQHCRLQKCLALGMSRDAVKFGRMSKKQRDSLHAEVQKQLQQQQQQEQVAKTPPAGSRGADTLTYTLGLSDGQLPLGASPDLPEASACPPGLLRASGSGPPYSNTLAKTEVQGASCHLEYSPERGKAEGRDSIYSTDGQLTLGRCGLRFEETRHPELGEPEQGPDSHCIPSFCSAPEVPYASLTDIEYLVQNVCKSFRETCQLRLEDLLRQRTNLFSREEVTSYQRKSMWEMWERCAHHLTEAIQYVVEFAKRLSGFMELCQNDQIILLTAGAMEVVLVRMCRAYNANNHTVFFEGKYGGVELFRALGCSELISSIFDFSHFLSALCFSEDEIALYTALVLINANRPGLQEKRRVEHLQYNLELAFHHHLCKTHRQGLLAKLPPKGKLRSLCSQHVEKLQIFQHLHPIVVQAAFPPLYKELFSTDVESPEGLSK
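Luminescence from a UAS-regulated Photinus luciferase reporter in stably transfected Drosophila Schneider cells is measured; decreased signal marks ROR gamma inhibition. Fusion expression is induced by 700 uM copper sulfate for 20 hr.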
* marks the source's active call; other numbers are inactive results; ! = not confirmed by another sample; [ ] = dose if it differs, or a comment. Compounds with a hit are over-represented: about 8.3% of the library has one in this group of screens. Unless noted, calls follow the shape of the dose curve; as a rule, active = well fitted curve in the direction sought with a large enough effect; inconclusive = small, poorly fitted or top-dose-only effect, or another doubt; inactive = no such curve, though single readings can be large; an effect the other way counts as inactive or inconclusive.

Screening CN(C)c1cnn(-c2ccccc2)c(=O)c1Cl returned Giardia killer -15, MCF10A rerep -42%, SW480 rereplic -13%, Chronic BCR inh 0%, VP16 counter -11% and RORgamma inh -22%.
`COc1cc(/C=N/N(C)C)ccc1OC(=O)c1cccs1` gave Giardia killer -6, MCF10A rerep -4%, SW480 rereplic -4%, Chronic BCR inh -2%, VP16 counter -22% and RORgamma inh 34%.
`O=C(O)c1cccc(N2C(=O)c3cccc4c(Cl)ccc(c34)C2=O)c1` gave Giardia killer -5, MCF10A rerep 21µM*, SW480 rereplic inconclusive, Chronic BCR inh 5%, VP16 counter -11% and RORgamma inh 8%.
For O[C@@H]1CN(Cc2ccccc2Cl)CC[C@H]1N1CCOCC1 the results were Giardia killer -6, MCF10A rerep -7%, SW480 rereplic -5%, Chronic BCR inh 1%, VP16 counter 1% and RORgamma inh 5%.
Screening O=C(N/N=C/c1cc(O)ccc1Br)c1cccnc1 returned Giardia killer 7, MCF10A rerep 5%, SW480 rereplic 12%, Chronic BCR inh inconclusive, VP16 counter 1.3µM* and RORgamma inh 1.8µM*.
For Cc1nn(-c2ccccn2)c(N)c1N=O the results were Giardia killer -6, MCF10A rerep 11%, SW480 rereplic -4%, Chronic BCR inh inconclusive, VP16 counter inconclusive and RORgamma inh 11µM*.
COc1ccc(/C=C/C(=O)c2ccc3c(c2)OCO3)c(OC)c1 was read as Giardia killer inconclusive, MCF10A rerep 14%, SW480 rereplic inconclusive, Chronic BCR inh inconclusive, VP16 counter -6% and RORgamma inh -14%.
For Cc1cc(Cl)ccc1N=c1ssnc1Cl the results were Giardia killer 3, MCF10A rerep inconclusive, SW480 rereplic -1%[9.22 µM], Chronic BCR inh inconclusive, VP16 counter inconclusive and RORgamma inh 11µM*.
O=C(COC(=O)c1ccc(Cl)cc1)NCC1CCCCC1 was read as Giardia killer 3, MCF10A rerep 1%, SW480 rereplic -5% and Chronic BCR inh 0%.
CC(C)(C)C(=O)N(Cc1nc2ccccc2c(=O)[nH]1)Cc1cccs1 was read as Giardia killer -11, MCF10A rerep -6%, SW480 rereplic 0%, Chronic BCR inh -1%, VP16 counter -6% and RORgamma inh inconclusive.
`Cc1ccc2c(c1)c1n[nH]c(=S)nc1n2CCc1ccccc1` gave Giardia killer 6, MCF10A rerep 1%, SW480 rereplic -11%, Chronic BCR inh 3%, VP16 counter inconclusive and RORgamma inh 4µM*.
Cc1ccc(C23CC4CC(CC(NC(=O)N5CCN(C)CC5)(C4)C2)C3)cc1 was read as Giardia killer -13, MCF10A rerep 17%, SW480 rereplic 14%, Chronic BCR inh 3%, VP16 counter -23% and RORgamma inh 13µM*.
`O=C1/C(=C\c2ccc(O)cc2)SC(=S)N1c1cccnc1` gave Giardia killer -5, MCF10A rerep -9%, SW480 rereplic 7%, Chronic BCR inh -6%, VP16 counter -7% and RORgamma inh 21%.
`O=c1cc(-c2ccc(F)cc2F)[nH]c2ccccc12` gave MCF10A rerep 0%, SW480 rereplic -3%, Chronic BCR inh inconclusive, VP16 counter -2%[96.6 µM] and RORgamma inh 8.9µM*!.
Cc1ccc(/C=N/NC(=O)c2nnn(-c3nonc3N)c2CN(C)c2ccccc2)s1 was read as Giardia killer -4, MCF10A rerep -10%, SW480 rereplic -18%, Chronic BCR inh 7%, VP16 counter inconclusive and RORgamma inh 18µM*.
COc1cc2[nH]c(=S)n(Cc3ccccc3)c(=O)c2cc1OC was read as Giardia killer -26, MCF10A rerep inconclusive, SW480 rereplic -4%, Chronic BCR inh 3%, VP16 counter 5µM* and RORgamma inh 3.2µM*.
`COc1ccc(N2CC(C(=O)N/N=C/c3ccc(C)cc3)CC2=O)cc1` (centres undefined) gave Giardia killer -10, MCF10A rerep 2.3µM*, SW480 rereplic 5.2µM*, Chronic BCR inh inconclusive, VP16 counter 0% and RORgamma inh -2%.
`CN(C)CCCn1c(=O)n(C2CCCCC2)c(=O)c2c3c(sc21)CCCCC3` gave Giardia killer -8, MCF10A rerep -3% and SW480 rereplic 24%.
Screening COc1ccc(-c2nc(CN3CCN(Cc4cccc(Cl)c4)CC3)c(C)o2)cc1 returned Giardia killer -19, MCF10A rerep 30%, SW480 rereplic 37%, Chronic BCR inh inconclusive, VP16 counter inconclusive and RORgamma inh 11µM*.
CC(C)CCNC(=O)c1c(CSc2ccccc2)noc1C(=O)NCc1ccccc1 was read as Giardia killer -16, MCF10A rerep -24%, SW480 rereplic -9%, Chronic BCR inh -1%, VP16 counter 9% and RORgamma inh -2%.
CC1CC2(C)Oc3ccccc3CC2C(C)C1CNCCCN(C)C (centres undefined) was read as Giardia killer -1, MCF10A rerep 7.3µM*, SW480 rereplic 5.2µM*, Chronic BCR inh inconclusive, VP16 counter inconclusive and RORgamma inh inconclusive.
O=c1cc(-c2cccc(F)c2)[nH]c2ccc(Cl)cc12 was read as VP16 counter -12%[96.6 µM] and RORgamma inh inconclusive.
`CCOC(=O)C1=C(C)N(C)C(=S)NC1c1ccccc1` (centres undefined) gave Giardia killer 6, MCF10A rerep 17%, SW480 rereplic -2%, Chronic BCR inh 11%, VP16 counter 8.9µM* and RORgamma inh 6.3µM*.
Screening O=C(Nc1nc(-c2ccc(Br)cc2)cs1)c1cccnc1 returned Giardia killer -4, MCF10A rerep -1%, SW480 rereplic 0%, Chronic BCR inh 10%, VP16 counter 3% and RORgamma inh -7%.
For COc1ccc(CCNC(=O)CSc2nnc(CNC(=O)c3c(F)cccc3Cl)o2)cc1OC the results were Giardia killer -6, MCF10A rerep 0%, SW480 rereplic -12%, Chronic BCR inh inconclusive, VP16 counter -8% and RORgamma inh -18%.
For O=C(N/N=C/c1cccs1)c1ccc2ncccc2c1 the results were Giardia killer -15, MCF10A rerep 0%, SW480 rereplic 1%, Chronic BCR inh inconclusive, VP16 counter inconclusive and RORgamma inh 11µM*.
Screening Cc1cccc(C)c1NC(=O)C1CCCN1S(=O)(=O)c1ccccc1 (centres undefined) returned Giardia killer 2, MCF10A rerep -23%, SW480 rereplic -11%, Chronic BCR inh 2%, VP16 counter 2% and RORgamma inh -4%.

High-throughput results: PubChem BioAssay, National Center for Advancing Translational Sciences (NCATS)
